The source made the active and inactive calls. Rule for the calls: active = hit-call score of the fitted dose curve at least 0.9, where 1 is the maximum; inactive = score below 0.9.
What was measured:
[1] = test system: SRY-box transcription factor 17 (SOX17) Protein Expression, Deisenroth Lab, SOX17 (gene 64321); assay: CCTE_Deisenroth_DEVTOX-GLR_legacy_Sox17: (Legacy) CCTE's DevTox GLR-Endo Assay Evaluation of SRY-box transcription factor 17 (SOX17) Protein Expression, Deisenroth Lab (AID 2284341); conditions: actives raise or lower the signal
How it was run: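 RUES2-GLR human pluripotent cells, seeded 24 h, then differentiated 48 h in defined media with two chemical exposures 24 h apart (1 nM - 200 uM, 10 points). Sox17+ fraction from high-content fluorescence imaging; bidirectional fit versus 0.2% DMSO.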

[2] = test system: SRY-box transcription factor 2 (SOX2) Protein Expression, Deisenroth Lab, SOX2 (gene 6657); assay: CCTE_Deisenroth_DEVTOX-GLR_legacy_Sox2: (Legacy) CCTE's DevTox GLR-Endo Assay Evaluation of SRY-box transcription factor 2 (SOX2) Protein Expression, Deisenroth Lab (AID 2284346)
How it was run: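 RUES2-GLR human pluripotent cells seeded 24 h, then differentiated 48 h in defined media with two chemical doses 24 h apart (10-point, 1 nM–200 uM). Fixed, nuclear-stained, imaged; % Sox2+ cells (>5x BMAD over endoderm control median), DMSO-subtracted, fitted upward.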

Compound: O=C(O)c1ccccc1O
- outcome [1]: inactive
- outcome [2]: inactive

Compound: CC(C)Cc1ccc(C(C)C(=O)O)cc1 (stereo not drawn)
- outcome [2]: inactive

Reference: PubChem BioAssay (EPA / NIEHS)
